BJeLR lethal: MLPCN primary cell-based screen for lethality selective to Ras in HRASV12 cells | BJeLR (HRASV12) viability, CellTiter-Glo ATP luminescence, 48 h | inhibition, % (test concentration not listed) | hit rate 0.17% among 300,000 | AID 1554, 2009; in the data active means inhibition above about 50%
FBA Mtb inh: Mtb FBA enzyme inhibitors, primary screen, biochemical, fluorescence, strain H37Rv; Fructose-bisphosphate aldolase (Mycobacterium tuberculosis (strain ATCC 25618 / H37Rv)), …; purified M. tuberculosis FBA, fluorescence read-out; inhibition, % at 1 µM; hit rate 2.3% among 360,000;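 further: 0% = vehicle and 100% = reference inhibitor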
Target sequence (P9WQA3 whole entry, looked up): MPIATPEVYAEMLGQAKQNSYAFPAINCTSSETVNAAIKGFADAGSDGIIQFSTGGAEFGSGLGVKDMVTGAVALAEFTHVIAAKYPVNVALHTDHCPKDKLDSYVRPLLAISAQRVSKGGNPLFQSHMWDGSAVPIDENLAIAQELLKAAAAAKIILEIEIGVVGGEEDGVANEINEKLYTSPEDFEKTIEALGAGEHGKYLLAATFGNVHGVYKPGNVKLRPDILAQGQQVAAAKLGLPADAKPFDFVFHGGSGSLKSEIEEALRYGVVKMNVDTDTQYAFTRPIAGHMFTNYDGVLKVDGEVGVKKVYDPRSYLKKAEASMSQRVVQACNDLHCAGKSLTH
PrPC TRFRET: inhibitors of human cell surface prion protein PrPC, primary screen, cell-based, TR-FRET | TR-FRET read-out | hit rate 0.43% among 370,000 | AID 720596, 2013 | Major prion protein (Homo sapiens), P04156 | inhibition, % at 13.8 µM; in the data active means inhibition above about 24%; further: 0% = median of the test wells and 100% = reference compound wells
RecA splice inh: Mtb RecA intein splicing inhibitors, primary screen, biochemical, fluorescence, HTS. Protein RecA (Mycobacterium tuberculosis (strain ATCC 25618 / H37Rv)), P9WHJ3. inhibition, % (no concentration beside the values). hit rate 0.75% among 290,000. AID 2221, 2009. cell-free RecA intein splicing; in the data active means inhibition above about 30%;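 further: 0% = vehicle wells and 100% = reference inhibitor control wells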
GDH-TPI counter-1: GDH-TPI coupling enzyme inhibitors, primary screen, artefact control for M. tuberculosis FBA inhibitor project, biochemical, absorbance, full deck. GDH-TPI coupled enzyme counterscreen, NADH absorbance. inhibition, % at 4.8 µM. hit rate 1.2% among 360,000; in the data active means inhibition above about 30%;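 further: 0% = DMSO wells and 100% = wells lacking the enzyme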
Mtb FBA confirm: M. tuberculosis aldolase blockers, biochemical, fluorescence, strain H37Rv, confirmation. inhibition, % at 1 µM. purified M. tuberculosis FBA, fluorescence read-out. shares compounds with FBA Mtb inh. hit rate 78% among 5,600;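 further: 0% = vehicle wells and 100% = reference inhibitor wells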
GDH-TPI counter-2: GDH-TPI coupling enzyme inhibitors, artefact control for M. tuberculosis FBA inhibitor project, biochemical, fluorescence, high throughput; shares compounds with FBA Mtb inh; GDH-TPI coupled enzyme counterscreen; inhibition, % at 1 µM; hit rate 81% among 5,600; AID 652141, 2013; in the data active means inhibition above about 10%
GDH-TPI dose: GDH-TPI coupling enzyme inhibitors, dose response, artefact control for M. tuberculosis FBA inhibitor project, biochemical, fluorescence, IC50 | shares compounds with FBA Mtb inh | hit rate 79% among 170 | GDH-TPI coupled enzyme assay, artifact counterscreen | IC50, µM; call rule not given here
The depositor's hits bear a star; · = no result given; + = active, no number. Shown are actives, neighbours in structure and some others; about 4.2% of the full set was active somewhere. Unless noted, no stated cut-off is given here; in the data, active means inhibition above about 27%; inactive means the rest.

SMILES	BJeLR lethal	FBA Mtb inh	PrPC TRFRET	RecA splice inh	GDH-TPI counter-1	Mtb FBA confirm	GDH-TPI counter-2	others
O=C(Nc1ccc2ccccc2c1)NC1CCCCN(Cc2ccc(Cl)cc2)C1=O (stereo unspecified)	·	·	13.9	·	·	·	·
Cc1c(C)c2cc(Cl)c(OCc3nn[nH]n3)cc2oc1=O	-0.1	55.5*	-0.2	5.5	11.8	92.0*	75.0*
COc1ccc(NC(=O)C2(C)Cc3c(-c4ccc(C(N)=O)cc4)ccnc3O2)cc1OC (stereo unspecified)	·	-2.6	-7.2	·	-6.2	·	·
O=C(O)CCN1C(=O)C2CCCCC2C1=O (stereo unspecified)	-4.1	46.2*	-0.8	0.8	7.3	+	192.9*
COC(=O)[C@]1(CNC(C)=O)CC(=O)N(C)[C@@H]1c1ccccc1	·	·	1.5	·	·	·	·
CCN1C(=O)c2cccc3c(S(=O)(=O)N(C(C)=O)c4ccc(OC(C)=O)cc4)ccc1c23	·	53.0*	-14.0	·	11.8	+	+
O=C(CSc1nnc(-c2ccccc2)n1-c1ccc(Cl)cc1)NN=Cc1c[nH]c2ccccc12	·	·	9.2	·	·	·	·
O=C(NCCN1CCOCC1)c1cc(-c2ccccc2Cl)nc2ccccc12	3.0	-0.7	-8.7	-2.1	5.6	·	·
CCOC(=O)c1ccc(NC(=O)c2sc3nc(N4CCOCC4)c4c(c3c2N)CCCC4)cc1	5.3	8.7	4.4	-5.3	14.2	·	·
COc1ccc(Cn2ccc3ccc(-c4ccc5ccn(Cc6cccc(F)c6)c5c4)cc32)cc1	·	·	-5.7	·	·	·	·
CSC(=S)N/N=C/c1ccc(N(C)C)cc1	-1.8	-0.1	-2.6	-4.4	9.7	·	·
CCOC(=O)c1[nH]c2cc(OC)c(OC)cc2c1NC(=O)CCN1CCSCC1	5.8	106.6*	3.0	-0.4	20.0	125.8*	114.7*
C[C@@H]1CN([C@H](C)CO)C(=O)c2cc(Br)cnc2O[C@@H]1CN(C)C(=O)c1cccc(F)c1	·	-1.3	1.3	·	9.3	·	·
CN(C)c1ccc(C2Nc3ccccc3C(=O)N2CCN2CCNC2=O)cc1 (stereo unspecified)	1.6	4.5	7.0	-0.3	7.1	·	·
COc1cc2[nH]c(=O)c(C(=O)NCCCN3CCOCC3)c(O)c2cc1OC	2.9	38.6*	5.9	-5.5	14.4	28.9*	17.6*
O=C(COC(=O)CSc1ccc2ccccc2c1)NC1CC1	-11.7	4.0	15.1	3.7	-0.8	·	·
O=C(CSc1nc2nc(-c3cccs3)cc(C(F)(F)F)c2c(=O)[nH]1)NCc1ccco1	1.2	94.8*	19.2	0.1	7.4	1.8	-8.3
COc1ccc(-c2ccc(S(=O)(=O)N3CCOCC3)cc2)cc1	1.4	44.5*	·	-0.3	-7.8	74.8*	48.1*
CCCCCN1CCCCC(NC(=O)c2ccc(F)c(F)c2)C1=O (stereo unspecified)	·	·	-4.4	·	·	·	·
N#CC1=C(N)Oc2c(ccc3cccnc23)C1c1cccnc1 (stereo unspecified)	9.2	40.8*	-13.4	-0.7	13.6	-0.5	-9.4
O=C(CCc1ccccc1)NNC(=O)c1cc(Cl)ccc1O	-0.4	35.4*	-7.1	7.8	9.4	-0.2	-3.2
Cn1cc(-c2cccc(Cl)c2)cc(C#N)c1=O	-11.5	43.6*	-2.0	1.4	13.6	61.6*	42.5*
COc1cc(/C=C2/NC(=O)N(Cc3ccccc3F)C2=O)cc(OC)c1O	0.8	0.7	-12.4	·	11.3	·	·
COc1ccc(/C=N/NC(=O)c2cc(-c3ccccc3OC)nc3ccccc23)cc1COC(C)=O	-5.4	-0.8	-7.1	8.1	10.6	·	·
COc1nc(OC)nc(N2CCC(C(=O)N(C)Cc3ccco3)CC2)n1	·	·	-6.3	·	·	·	·
SMILES	BJeLR lethal	FBA Mtb inh	PrPC TRFRET	RecA splice inh	GDH-TPI counter-1	Mtb FBA confirm	GDH-TPI counter-2	others
O=C(OCC(=O)N1CCN(c2ccccc2)CC1)c1ccccc1NCCO	3.8	100.5*	-4.1	-6.3	19.4	+	+
COc1ccc(CNC(=O)C2(C)Cc3c(-c4ccc(N(C)C)cc4)ccnc3O2)cc1OC (stereo unspecified)	·	54.6*	16.1	·	19.5	73.0*	49.9*
Cc1ccc(-n2c(SCC(=O)Nc3ccc4c(c3)OCCO4)nnc2-c2cnccn2)cc1	·	·	3.0	·	·	·	·
C=CCOC(=O)COc1cc(C)cc2oc(=O)c3c(c12)CCC3	2.5	57.0*	2.1	1.7	17.4	+	169.6*
Oc1ccccc1C=Nc1cccc2ccccc12	4.9	42.4*	2.2	2.3	-7.0	15.3	-2.7	GDH-TPI dose=9.29*
COc1ccc(Cl)cc1-c1nc(SCC(=O)NC(C)(C)C)n[nH]1	-5.7	28.5*	6.7	-2.5	-8.2	100.2*	93.5*
COC(=O)c1cc(S(=O)(=O)N2CCCN(C(C)=O)CC2)cn1C	·	·	9.0	·	·	·	·
O=C(OC12CCCN(C1)/C(=C/c1cccnc1)C2)C1CCCCC1 (stereo unspecified)	·	·	11.9	·	·	·	·
Cc1cc(NCCCO)n2nc(-c3cccs3)cc2n1	3.7	33.5*	0.8	-0.8	0.4	67.6*	55.9*
CN(C)/C=C/C(=O)c1ccc(-n2cccc2)cc1	1.6	-0.2	-6.8	1.2	18.2	·	·
O=c1[nH]c2ccc(Cl)cc2c(-c2ccccc2)c1SC(=S)N1CCOCC1	-3.2	-0.8	-20.8	4.1	2.5	·	·
COC(=O)c1cccc(N2C(=O)C[C@](Sc3ccc(OC)cc3)(C(=O)N3CCOCC3)[C@H]2c2ccc(OC)cc2)c1	·	·	-0.7	·	·	·	·
CSc1nnc2c(n1)C[C@H](c1ccccc1)[C@@H](C)[C@@H](C(=O)N1CCCC1)C2	·	·	-2.5	·	·	·	·
CCCC1Cc2c(sc3ncnc(N)c23)CO1 (stereo unspecified)	-23.8	27.5*	5.7	-1.7	1.9	142.4*	120.9*
COc1cccc(-c2c(-c3cc(OC)cc(OC)c3)n(C)c3ccc(-c4ccc5cc[nH]c5c4)cc23)c1	·	33.7*	2.5	·	32.6*	58.4*	42.6*
O=C1N(Cc2ccccc2)c2ccccc2C12CCCc1sc(CCc3ccccc3)nc12 (stereo unspecified)	·	·	6.2	·	·	·	·
O=C1CSc2ccc(C(=O)N3CCCC(C(=O)N4CCCN(Cc5ccccc5)CC4)C3)cc2N1 (stereo unspecified)	·	·	4.5	·	·	·	·
O=C(O)CN(c1ccc2c(c1)OCCO2)S(=O)(=O)c1ccccc1	0.1	17.4	-5.4	-2.5	3.1	·	·
CCCC/C=C1/[C@H](c2ccc(Cl)cc2)N(Cc2ccc3c(c2)OCO3)C2=N[C@H](c3ccccc3)CC(=O)N21	·	·	-5.4	·	·	·	·

Compound activity from PubChem BioAssay.
